From the supplement of paper PMC10732440
± gives the standard deviation of the averaged measurements.

Test system: Caenorhabditis elegans N2 infected with Nematocida parisii ERTm1
Assay: progeny production relative to DMSO uninfected control; higher = more progeny despite microsporidia infection (inhibition of infection with low host toxicity)
Conditions: infection time 6 days
In short: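 Compound was pinned to 100 μM or 40 μM in 1% DMSO into 96-well plates containing K-medium, E. coli OP50, 15,000 N. parisii spores/μL and 100 synchronised wild-type C. elegans L1 larvae per well. Following 6 days of shaking at 21°C, worms were Rose Bengal-stained, scanned and counted with WorMachine, in three runs per compound and dose. Progeny production appears as a replicate-averaged percentage of spore-free vehicle wells.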

Row | SMILES | progeny production (40 µM) | progeny production (100 µM)
1 | OC1O[C@H](CSc2ccc(F)cc2)[C@@H](O)[C@H]1O (some centres not stated) | 5.22 ± 0.52% | 9.44 ± 6.8%
2 | O=C(Nc1nnc(-c2ccc(Cl)cc2)o1)c1ccc(F)cc1 | 9.22 ± 7.4% | 12.6 ± 4.1%
3 | NC(=O)c1ccccc1NC(=O)c1ccc(C(=O)Nc2ccccc2C(N)=O)cc1 | 8.47 ± 2.6% | 11.6 ± 6.2%
4 | Oc1ccc2[nH]c(-c3ccccc3)nc2c1 | 5.32 ± 3.2% | 11.5 ± 2.5%
5 | N#CCN1C(=O)COc2cc(F)c(N3C(=O)c4ccccc4C3=O)cc21 | 3.98 ± 0.99% | 15.2 ± 12%
6 | CCNC(=O)Nc1cn2c(-c3ncc(CC)cn3)cc(-c3cccnc3)cc2n1 | 3.09 ± 1.5% | 6.08 ± 4.7%
7 | O=C1C=C(c2ccccc2)S(=O)(=O)c2ccccc21 | 9.24 ± 1.8% | 38 ± 9.4%
8 | CC(C)c1ccc(COc2cccc(-c3cc([S+](C)[O-])c(C#N)c(=O)[nH]3)c2)cc1 (configuration not stated) | 2.96 ± 1.6% | 21.4 ± 25%
9 | Nc1cnn(C2OC(CO)C(O)C2O)c(=O)n1 (configuration not stated) | 3.5 ± 1.1% | 13.1 ± 5.4%
10 | CCN(CC)CCCC(C)Nc1ccnc2cc(Cl)ccc12 (configuration not stated) | 8.75 ± 5.2% | 5.16 ± 3.5%
11 | NC(=O)C(c1ccccc1)(c1ccccc1)[C@H]1CCCN(CCc2ccc3c(c2)CCO3)C1 | 7.34 ± 0.47% | 15.2 ± 18%
12 | O=C(NCc1ccc2c3c(cccc13)C(=O)N2)c1cccs1 | 6.15 ± 4.4% | 9.75 ± 6.2%
13 | NC(=O)c1c(N)sc2c1CCCCC2 | 3.71 ± 1.1% | 8.33 ± 4.8%
14 | CC(C)(C)c1ccc(C(Cn2cccc(C(F)(F)F)c2=O)NC2Cc3ccccc3C2)cc1 (configuration not stated) | 1.91 ± 1.3% | 13.4 ± 9.4%
15 | Cc1ccc(N2CCC(CCOc3ccc(S(C)(=O)=O)cc3)CC2)nn1 | 4.13 ± 1% | 11.1 ± 10%
16 | Cn1c2ccccc2c(=O)c2c(O)cccc21 | 3.85 ± 0.59% | 13.6 ± 7.8%
17 | CN(C)CCCNC(=O)c1ccc(-c2cc(O)c3ncccc3c2)cc1 | 5.74 ± 3.9% | 10.5 ± 6.4%
18 | O=C(NCc1ncc(C(F)(F)F)cc1Cl)c1c(Cl)cccc1Cl | 3.33 ± 0.85% | 8.17 ± 5.4%
19 | CCN(CC)CCn1c(=N)n(CC(O)COc2ccc(Cl)cc2Cl)c2ccccc21 (configuration not stated) | 7.02 ± 2.2% | 16.5 ± 20%
20 | CCCC1(C2CC2)c2cc(Cl)ccc2NC(=O)N1C (configuration not stated) | 2.32 ± 0.043% | 11.3 ± 3.5%
21 | Cc1ccc(Oc2ccccc2-c2csc(N=C3NCCCN3)n2)c(C)c1 | 4.22 ± 1.2% | 14.8 ± 12%
22 | CNCC(=O)OCc1cccnc1N(C)C(=O)OC(C)[n+]1cnn(C[C@](O)(c2cc(F)ccc2F)[C@@H](C)c2nc(-c3ccc(C#N)cc3)cs2)c1 (some centres not stated) | 7.13 ± 1.5% | 16.8 ± 10%
23 | O=C(CSc1nnc(Br)n1-c1ccc(C2CC2)c2ccccc12)Nc1ccc(C(=O)O)cc1Cl | 3.49 ± 1.1% | 15.1 ± 5.4%
24 | Cc1ccc(C)c(OCCCCCCN2C[C@H](O)[C@@H](O)[C@H](O)[C@H]2CO)c1 | 3.54 ± 0.93% | 14.1 ± 11%
25 | CN(C(=O)C1(c2ccc(Cl)cc2)CCC1)c1ccccc1 | 2.68 ± 1.6% | 14.9 ± 2.4%
26 | CN(C)[C@@H]1C(=O)C(C(N)=O)=C(O)[C@@]2(O)C(=O)C3=C(O)c4c(O)c(NC(=O)CN5CCCC5)cc(F)c4C[C@H]3C[C@@H]12 | 4.54 ± 0.11% | 6.16 ± 0.72%

Row | SMILES | progeny production (40 µM) | progeny production (100 µM)
27 | CCCCCCCCC(CP(=O)(O)C(C)N)C(=O)O (configuration not stated) | 7.53 ± 0.85% | 18.6 ± 11%
28 | O=C(Nc1ccc(Cl)c(C(F)(F)F)c1)C(CCCl)C(=O)Nc1ccc(Cl)c(C(F)(F)F)c1 | 7.13 ± 2.7% | 8.04 ± 5.6%
29 | CC(C)(C)OC(=O)NCc1ccc(C(=O)N[C@H]2CCOC2=O)cc1 | 5.57 ± 4.2% | 24.3 ± 18%
30 | CCCCc1ccc(-c2cc(C(=O)O)cc(-c3ccc(Cl)cc3)n2)cc1 | 5.13 ± 5.7% | 9.87 ± 7.3%
31 | O=C(O)COc1cccc2c1CC[C@](O)(COC(=O)N(c1ccccc1)c1ccccc1)C2 | 4.24 ± 0.25% | 15.6 ± 8.1%
32 | CC(=O)N1CCN(c2ccc(OCC3COC(Cn4ccnc4)(c4ccc(Cl)cc4Cl)O3)cc2)CC1 (configuration not stated) | 5.16 ± 2.3% | 18 ± 6.4%
33 | CC(C)(C)c1ccc(C(=O)NC(=O)N2CCCc3ccccc32)cc1 | 4.23 ± 2.6% | 22.1 ± 18%
34 | O=C(O)c1cc(-c2ccccc2)nc2ccccc12 | 6.15 ± 0.79% | 6.83 ± 4.5%
35 | C[C@H](c1cccc2ccccc12)N(C)Cc1ccccc1 | 3.94 ± 1.7% | 12.4 ± 7.8%
36 | Cc1ccc(NC(=O)c2cc(Cl)ccc2O)cc1 | 8.65 ± 5.8% | 8.35 ± 5.3%
37 | COc1ccc(COc2cc3oc(=O)c4cc(C(C)O)ccc4c3cc2OC)cc1 (configuration not stated) | 5.78 ± 0.94% | 10.9 ± 7%
38 | CC[C@@H]1C(=O)OC[C@@H]1Cc1cncn1C | 4.59 ± 1.7% | 11.8 ± 11%
39 | O=S(=O)(NCB(O)O)c1ccc(-c2nnn[nH]2)cc1C(F)(F)F | 7.63 ± 2.6% | 22.1 ± 6.9%
40 | O=c1[nH]c(=O)n(Cc2cccc(Oc3ccccc3)c2)cc1Nc1ccccc1 | 4.29 ± 3.5% | 9.39 ± 4.3%
41 | COc1ccc(OCc2ccc(COc3c(Cl)cccc3Cl)cc2)c(Cl)c1 | 5.83 ± 3.1% | 12.3 ± 5.3%
42 | CC(Oc1ccc(Cl)cc1Cl)C(=O)NCc1ccc2c(c1)OCO2 (configuration not stated) | 3.27 ± 0.72% | 14.5 ± 9.6%
43 | CCc1ccc(C2CC(C(F)(F)F)n3ncc(C(=O)NCc4ccc(OC)cc4)c3N2)cc1 (configuration not stated) | 8.73 ± 4.8% | 7.32 ± 3.4%
44 | COc1ccccc1NC(=O)c1ccccc1Sc1ccc([N+](=O)[O-])cc1 | 6.65 ± 3.2% | 14.7 ± 2.9%
45 | CN(O)C(=O)c1cc2c(CN3CCC[C@H]3C(N)=O)cn(Cc3ccc(F)cc3)c2cn1 | 3.84 ± 1.6% | 11.1 ± 4.5%
46 | O=S(=O)(Nc1ccc(O)cc1)c1cccc2cccnc12 | 5.85 ± 2.2% | 12 ± 6.6%
47 | O=C(NNC(=S)Nc1ccc(Cl)cc1)c1ccncc1 | 2.76 ± 1.4% | 18.4 ± 12%
48 | COc1cc(NS(=O)(=O)c2ccc(C)cc2)c2ncccc2c1 | 5.38 ± 2.2% | 10.3 ± 3.9%
49 | O=C(Nc1ccc(F)cc1)c1nn(-c2ccccc2)c(=O)cc1Cl | 5.87 ± 3.4% | 14 ± 9.4%
50 | CC[C@H](CO)Nc1nc(NCc2ccccc2)c2ncn(C(C)C)c2n1 | 4.15 ± 1.7% | 13.5 ± 9.8%
51 | COc1cc(C2C3=C(CC(C)(C)CC3=O)Nc3ccccc3N2C(C)=O)ccc1OCc1ccccc1 (configuration not stated) | 2.3 ± 0.93% | 15.1 ± 15%
52 | CCc1cc(O)c(Oc2cccnc2N)cc1F | 6.17 ± 3.4% | 10.2 ± 5.5%

Row | SMILES | progeny production (40 µM) | progeny production (100 µM)
53 | OCCC#Cc1nc(-c2ccc(F)cc2)c(-c2ccncc2)n1CCCc1ccccc1 | 5.08 ± 0.6% | 16.6 ± 12%
54 | NC(=O)c1[nH]c2ccc(S(N)(=O)=O)cc2c1-c1ccccc1 | 4.85 ± 2.6% | 6.59 ± 2.8%
55 | CC[N+]1(C/C2=C/CCCCCC2)CCC(NC(=O)C2c3cc(Cl)ccc3Oc3ccc(Cl)cc32)CC1 (configuration not stated) | 3.01 ± 1.9% | 2.8 ± 2.2%
56 | C[C@H]1COc2c(N3CCN(C)CC3)c(F)cc3c(=O)c(C(=O)O)cn1c23 | 5.38 ± 2.2% | 12.8 ± 9.1%
57 | O=C(O)c1ccc(-c2ccc(O[C@H]3O[C@H](CO)[C@@H](O)[C@H](O)[C@@H]3O)cc2)cc1 | 5.12 ± 2.8% | 7.21 ± 4.6%
58 | Nc1nc(O)c2ncn([C@@H]3O[C@H](CO)[C@@H](O)[C@H]3F)c2n1 | 4.36 ± 1.3% | 9.71 ± 4.6%
59 | CC(C)n1cnc2c(NCc3ccccc3)nc(NCc3ccccc3)nc21 | 7.59 ± 5.2% | 12.1 ± 7.2%
60 | Fc1ccc2c(/C=C/c3nnn[nH]3)c[nH]c2c1 | 3.91 ± 4% | 12.2 ± 9.8%
61 | COc1cccc(N2CCN(C3=Nc4c(F)cccc4[C@H](CC(=O)O)N3c3cc(C(F)(F)F)ccc3OC)CC2)c1 | 6.01 ± 2.9% | 14.7 ± 7.5%
62 | CCCC(=O)OCCc1ccccc1 | 5.19 ± 1.8% | 11.9 ± 12%
63 | CCOc1ccc(/C=N/NC(=O)C2CC2c2ccc(C(C)(C)C)cc2)cc1OCC (configuration not stated) | 5.73 ± 4.8% | 12 ± 7.9%
64 | O=S(=O)(Nc1ccccc1)c1ccc(NC(=S)Nc2ccccc2)cc1 | 8.72 ± 4.5% | 11.2 ± 6.4%
65 | O=C(c1nc2c(C(F)(F)F)cc(C3CC3)cn2c1Cl)N1CCN([C@H]2CC[C@H](O)CC2)C(=O)C1 | 3.88 ± 1.4% | 14.2 ± 1.2%
66 | CC(C)Cn1c(=O)n(C)c(=O)c2c(-c3cncn3C)n(Cc3cccc4ccccc34)nc21 | 4.44 ± 2.9% | 6.12 ± 1.8%
67 | O=C(NCc1cccc2ccccc12)c1cccs1 | 3.62 ± 2.1% | 12.9 ± 10%
68 | COC(=O)Nc1nc2cc(Sc3ccccc3)ccc2[nH]1 | 7.64 ± 3.1% | 29.3 ± 18%
69 | COc1ccc(CNC(=O)C2CCN([C@H](C)c3cccc4ccccc34)CC2)cc1 | 4.66 ± 2.1% | 15.7 ± 6.6%
70 | CC1(C)CC(NC(=O)C(=O)Nc2ccc(Cl)cc2)CC(C)(C)N1 | 2.32 ± 0.043% | 8.19 ± 5.5%
71 | C=C(C)n1c(=O)n(Cc2ccccc2C)c2ccccc21 | 6.26 ± 0.83% | 14.5 ± 10%
72 | CC(=O)Nc1cc(NS(=O)(=O)c2ccc(Cl)cc2)cc2c(Cl)[nH]nc12 | 5.97 ± 4.1% | 8.68 ± 4%
73 | O=C(Cn1cnc2ccccc2c1=O)Nc1ccccc1 | 5.46 ± 4.2% | 8.2 ± 5.5%
74 | COc1ccc2cc3[n+](cc2c1OCCN(CCn1cncn1)Cc1ccc(F)cc1F)CCc1cc2c(cc1-3)OCO2 | 5.91 ± 1.2% | 17.3 ± 14%
75 | Nc1nc(=O)[nH]cc1F | 5.01 ± 1.2% | 23.7 ± 7.4%
76 | OB1OCc2c1ccc(Cl)c2F | 4.06 ± 1% | 18.5 ± 12%
